# Inconclusive results are not listed. Where a call stands in place of a potency, no number is given. The source made the active and inactive calls. Calls follow the shape of the dose curve; as a rule, active = well fitted activation curve with a large enough effect; inconclusive = small, poorly fitted or top-dose-only effect; inactive = flat fitted curve, though single readings scatter.
# Assay: Validation screen for small molecules that induce DNA re-replication in MCF 10A normal breast cells (AID 463097); also: nearly all actives have a fitted effect of over 60% in size
# Settings: MCF 10A cells, DNA re-replication phenotype imaging; series mostly up to 46.1 µM
# Text: NIH Molecular Libraries Probe Production Network [MLPCN]
# NIH Chemical Genomics Center [NCGC]
# Assay Provider: Melvin DePamphilis, NICHD, NIH
# Eukaryotic cells normally restrict genome duplication to once per cell division. When this process is aberrant, DNA re-replication occurs when cells reinitiate DNA replication before the first round of replication is complete. DNA re-replication induces the DNA damage response, arrests cell proliferation, and triggers apoptosis. The cell cycle components cyclin A, Cdt-1, Cdc6 and geminin are critical regulators of this process and their misregulation results in DNA re-replication in normal and cancer cells. To identify compounds that induce re-replication in normal cells, an image-based assay was used to measure DNA content of nuclei, as detected by the fluorescent DNA binding dye, Hoechst. Cell nuclei were imaged by a fluorescence scanning plate imager and compounds that induce DNA re-replication were identified by the increase of nuclei with elevated fluorescence intensity.
# For screening, 250 cells in 5 uL/well were dispensed into black clear 1536-well plates (Aurora) using a solenoid-based dispenser. Following transfer of 23 nL compound or DMSO vehicle by a pin tool, the plates were incubated 48 hr at 37 C and 5% CO2. After addition of 1 uL/well Hoescht stain, the plates were incubated 40 min at 37 C, 5% CO2 and total intensity of fluorescent objects (nuclei) were enumerated by an Acumen Explorer Ex3 (TTP LabTech) fluorescence scanning plate imager (405 nm excitation, 500-530 nm emission).
# Keywords: NIH Roadmap, MLPCN, MLI, MLSMR, qHTS, NCGC, DNA replication, cancer
# Potency is read from the fitted curve at half-maximal effect.
row,Compound,Potency
1,O=C(O)C1CCCN(CCC=C(c2ccccc2)c2ccccc2)C1 (stereo unspecified),inactive
2,CCN1CCCC1CNC(=O)c1cc(S(N)(=O)=O)ccc1OC (stereo unspecified),inactive
3,CC1=C(C(=O)O)N2C(=O)[C@@H](NC(=O)C(N)c3ccccc3)[C@H]2SC1 (stereo partly specified),inactive
4,OCc1ccc(-c2nn(Cc3ccccc3)c3ccccc23)o1,12.6 µM (active)
5,CC(C)(C)NC(=O)[C@H]1CC[C@H]2[C@@H]3CC[C@H]4NC(=O)C=C[C@]4(C)[C@H]3CC[C@]12C,inactive
6,Nc1nc(N)c2nc(CNc3ccc(C(=O)NC(CCC(=O)O)C(=O)O)cc3)cnc2n1 (stereo unspecified),inactive
7,CCCCS(=N)(=O)CCC(N)C(=O)O (stereo unspecified),inactive
8,CCN(CC)CC#CCOC(=O)C(O)(c1ccccc1)C1CCCCC1 (stereo unspecified),inactive
9,CC(C)NCC(O)c1ccc(NS(C)(=O)=O)cc1 (stereo unspecified),inactive
10,NC(=O)c1cccc(N)c1,inactive
11,CC(=O)[C@H]1CC[C@H]2[C@@H]3CCC4=CC(=O)CC[C@]4(C)[C@H]3CC[C@]12C,inactive

# Reference: PubChem BioAssay (NCATS)
